In the supplement of paper PMC6555819:

The sequences below were run on FXR:RXRa (NR concentration 270 nM, RXRa partner concentration 90 nM) (assay: PBM binding z-score (relative to random genomic background probes); higher = stronger binding; sequences stand for … in GC…GCGATTGACAGCGTAGAATGAAGG).
Procedure, shortened: (§1)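 Binding buffer was PBS pH 7.4 with 2% milk, 0.02% Triton X-100, 1 mM DTT, 0.2 mg/mL BSA and 0.4 mg/ml salmon testes DNA. In it, ligand-free nuclear receptor dimers were incubated 1 h on custom Agilent 4×180K protein-binding microarrays carrying double-stranded probes. Antibodies against each partner (one per run) detected binding, and z-scores were calculated against random background probes after regression normalization of scanned fluorescence.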
Sequence ATTTGTAGGTTAGGGTCATTCAGAAAGTAGGGAA has a PBM binding z-score of 5.22.
With CATACAGGGACAGCTAGGCCAGAGTAGGGACGGC the PBM binding z-score was -0.116.
CAAACTAGGTCACCAGGACAGTGAAGAGGTTGGA showed a PBM binding z-score of 4.67.
For ATATGTAGCTTAGGGTCATTCAGAAAGTAGGGAA, the PBM binding z-score was 4.3.
With CGAACTAGATCAAAGGACAGTGAAAGGCGACGTA the PBM binding z-score was -0.658.
Sequence ATCTCTAGGTAAAGTTCAGCGAAAGATCGATAGA has a PBM binding z-score of 1.69.
Work on CGCACTAGGTCAAAGGACAGTGAAAGGCGACGTA yielded a PBM binding z-score of 4.07.
CGAACGAGGTCAGAACAGGACAGTGAAGGATGAT showed a PBM binding z-score of 5.64.
With CGAACTAGGTCATCGAGGACAGTGAATACATTGA the PBM binding z-score was 4.22.
With CGTCCAAGGTCATAGGAGTTCAGTGAAGACAGAT the PBM binding z-score was 7.7.
In the case of CGAACTAGGTCAAAGGACAGTGAGAGGCGACGTA, the PBM binding z-score is reported as 4.2.
TCTAGTTGGTGACGGAGGTCACACACGACGGGTA gave a PBM binding z-score of 2.59.
For CGAACTAAGTCAAAGGACAGTGAAAGGCGACGTA, the PBM binding z-score was -0.166.
For CCTACTGGGTCATTCAGAGGTCATTGATCATATG, the PBM binding z-score was 5.47.
CGAACTAGGACATCCAGGACAGTGAATACATTGA gave a PBM binding z-score of 0.00191.
In the case of ATCGAAAAGTCGAAGGTGAGTATACCCACCCGAA, the PBM binding z-score is reported as 0.0437.
Work on CGAACTAGGTCAAAGGAGAGTGAAAGGCGACGTA yielded a PBM binding z-score of 3.72.
With CAAAGTAGGTCAAGAGGTCAAAGTCCGCTTCCCG the PBM binding z-score was 7.25.
Sequence CGAACTAGGTCACCAGGACAGTGACGAGGTTGGA has a PBM binding z-score of 4.27.
Work on CGAACTAAGTCACCAGGACAGTGAAGAGGTTGGA yielded a PBM binding z-score of -0.00843.
With ATCTCTAGGTAACAAGGTCAGTGAAAGAGAGGAC the PBM binding z-score was 1.72.
Sequence CCTACTGGGCCATACAGAGGTCATTGATCATATG has a PBM binding z-score of 2.83.
TCTAGTTGGTTACGGAGGTCACACACGACGGGTA gave a PBM binding z-score of 2.67.
CGAACTAGCTCAAAGGACAGTGAAAGGCGACGTA showed a PBM binding z-score of -0.37.
CGAACTAGGTCAAAGGAAAGTGAAAGGCGACGTA was tested, and the PBM binding z-score was 3.12.
For CCTGGCAGGCCAGGGTCACTCAAGCATTTCGCTT, the PBM binding z-score was 2.34.
ATCGAAATGTCGTGAGGTGAGTATACAGAAAGGC showed a PBM binding z-score of 0.101.
Work on ATATGTAGGTTAGGTTCATTCAGAAAGTAGGGAA yielded a PBM binding z-score of 1.59.
For CGAACTAGGTCAAAGGACAGTGCAAGGCGACGTA, the PBM binding z-score was 4.07.
CGAACTAGGTCAAAGGACAGTGAAAGGCGACGTA was tested, and the PBM binding z-score was 4.11.
AATACAGGGTCCTCGTAGGCCAGAGTACGCACAG gave a PBM binding z-score of -0.0498.
For GCTGCTAGGTTAACTGATGGTCAGCTAAAGCTCG, the PBM binding z-score was -0.137.
Sequence TAGCCTAGGTCAAGCGGGCCAGTATAGTGTCGGC has a PBM binding z-score of 4.12.
TTACGAAGGTGAAAGGTCGTTGATGCACGCCTTG was tested, and the PBM binding z-score was 3.43.
With ATCGAAAGGTCGCAGGTGAGTATACCCACCCGAA the PBM binding z-score was 4.98.
Work on CATACCGGGTCAGCTAGGCCAGAGTAGGGACGGC yielded a PBM binding z-score of 2.5.
CGAACTAGGGCACCAGGACAGTGAAGAGGTTGGA gave a PBM binding z-score of -0.211.
For ATATGTAGGTTAGGGTCATTCCGAAAGTAGGGAA, the PBM binding z-score was 4.95.
ACTCGGAGGACAAACGTCAGAGCTACGCCAGTGA gave a PBM binding z-score of -0.117.

The sequences below were run on LXRa:RXRa (NR concentration 270 nM, RXRa partner concentration 90 nM) in the same assay as above.
Procedure, shortened: as §1
ATTTGTAGGTTAGGGTCATTCAGAAAGTAGGGAA was tested, and the PBM binding z-score was 4.68.
In the case of CATACAGGGACAGCTAGGCCAGAGTAGGGACGGC, the PBM binding z-score is reported as -0.651.
Work on CAAACTAGGTCACCAGGACAGTGAAGAGGTTGGA yielded a PBM binding z-score of 2.73.
Sequence ATATGTAGCTTAGGGTCATTCAGAAAGTAGGGAA has a PBM binding z-score of 4.47.
CGAACTAGATCAAAGGACAGTGAAAGGCGACGTA gave a PBM binding z-score of -0.667.
ATCTCTAGGTAAAGTTCAGCGAAAGATCGATAGA showed a PBM binding z-score of 2.33.
Sequence CGCACTAGGTCAAAGGACAGTGAAAGGCGACGTA has a PBM binding z-score of 2.88.
With CGAACGAGGTCAGAACAGGACAGTGAAGGATGAT the PBM binding z-score was 4.06.
CGAACTAGGTCATCGAGGACAGTGAATACATTGA was tested, and the PBM binding z-score was 2.59.
Work on CGTCCAAGGTCATAGGAGTTCAGTGAAGACAGAT yielded a PBM binding z-score of 7.41.
With CGAACTAGGTCAAAGGACAGTGAGAGGCGACGTA the PBM binding z-score was 2.38.
In the case of TCTAGTTGGTGACGGAGGTCACACACGACGGGTA, the PBM binding z-score is reported as 3.03.
Sequence CGAACTAAGTCAAAGGACAGTGAAAGGCGACGTA has a PBM binding z-score of -0.175.
With CCTACTGGGTCATTCAGAGGTCATTGATCATATG the PBM binding z-score was 6.23.
CGAACTAGGACATCCAGGACAGTGAATACATTGA was tested, and the PBM binding z-score was -0.483.
ATCGAAAAGTCGAAGGTGAGTATACCCACCCGAA showed a PBM binding z-score of -0.18.
CGAACTAGGTCAAAGGAGAGTGAAAGGCGACGTA showed a PBM binding z-score of 2.61.
CAAAGTAGGTCAAGAGGTCAAAGTCCGCTTCCCG was tested, and the PBM binding z-score was 6.52.
For CGAACTAGGTCACCAGGACAGTGACGAGGTTGGA, the PBM binding z-score was 2.44.
In the case of CGAACTAAGTCACCAGGACAGTGAAGAGGTTGGA, the PBM binding z-score is reported as -0.109.
ATCTCTAGGTAACAAGGTCAGTGAAAGAGAGGAC was tested, and the PBM binding z-score was 1.92.
Sequence CCTACTGGGCCATACAGAGGTCATTGATCATATG has a PBM binding z-score of 4.1.
In the case of TCTAGTTGGTTACGGAGGTCACACACGACGGGTA, the PBM binding z-score is reported as 3.44.
With CGAACTAGCTCAAAGGACAGTGAAAGGCGACGTA the PBM binding z-score was -0.67.
Sequence CGAACTAGGTCAAAGGAAAGTGAAAGGCGACGTA has a PBM binding z-score of 1.88.
CCTGGCAGGCCAGGGTCACTCAAGCATTTCGCTT was tested, and the PBM binding z-score was 2.07.
With ATCGAAATGTCGTGAGGTGAGTATACAGAAAGGC the PBM binding z-score was -0.0819.
Sequence ATATGTAGGTTAGGTTCATTCAGAAAGTAGGGAA has a PBM binding z-score of 2.28.
Work on CGAACTAGGTCAAAGGACAGTGCAAGGCGACGTA yielded a PBM binding z-score of 2.5.
CGAACTAGGTCAAAGGACAGTGAAAGGCGACGTA was tested, and the PBM binding z-score was 2.54.
AATACAGGGTCCTCGTAGGCCAGAGTACGCACAG gave a PBM binding z-score of -0.32.
GCTGCTAGGTTAACTGATGGTCAGCTAAAGCTCG showed a PBM binding z-score of 1.44.
TAGCCTAGGTCAAGCGGGCCAGTATAGTGTCGGC was tested, and the PBM binding z-score was 3.15.
In the case of TTACGAAGGTGAAAGGTCGTTGATGCACGCCTTG, the PBM binding z-score is reported as 3.33.
For ATCGAAAGGTCGCAGGTGAGTATACCCACCCGAA, the PBM binding z-score was 3.65.
For CATACCGGGTCAGCTAGGCCAGAGTAGGGACGGC, the PBM binding z-score was 1.78.
With CGAACTAGGGCACCAGGACAGTGAAGAGGTTGGA the PBM binding z-score was -0.347.
For ATATGTAGGTTAGGGTCATTCCGAAAGTAGGGAA, the PBM binding z-score was 3.68.
ACTCGGAGGACAAACGTCAGAGCTACGCCAGTGA gave a PBM binding z-score of -0.418.
